# Reference: PubChem BioAssay (EPA / NIEHS)
# Results filed as inconclusive are left out. Calls of active or inactive are those of the source. How the source made its calls: active means hit-call score of the fitted dose curve at least 0.9, where 1 is the maximum; inconclusive means response in the unintended direction; inactive means score below 0.9.
# Key:
# [1] = target: human Dopamine Receptor D2 (DRD2), DRD2 (gene 1813) (UniProt P14416); experiment: NVS_GPCR_hDRD2s: NovaScreen (NVS) G Protein-Coupled Receptor Assay for human Dopamine Receptor D2 (DRD2) (AID 2283266)
# Procedure, shortened: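 Test compound (25 uM, duplicate in the primary screen; concentration series at follow-up) competed with radioligand for human DRD2 in CHO-derived membrane protein. Filter-based scintillation counting was done 1.5 hours after dosing, with loss of signal analysed against DMSO.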
# [2] = target: D(1A) dopamine receptor (Homo sapiens) (UniProt P21728); experiment: NVS_GPCR_hDRD1: NovaScreen (NVS) G Protein-Coupled Receptor Assay for human Dopamine Receptor D1 (DRD1) (AID 2283269)
# Procedure, shortened: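 Radioligand displacement binding on membranes/protein extracted from HEK293 expressing human D1, cell-free; read 1 h after dosing by filter-based scintillation counting. Primary screen in duplicate at 25 uM, actives followed up in concentration series; signal loss versus DMSO baseline.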
# [3] = target: Muscarinic acetylcholine receptor M5 (Homo sapiens) (UniProt P08912); experiment: NVS_GPCR_hM5: NovaScreen (NVS) G Protein-Coupled Receptor Assay for human Muscarinic, M5 Receptor (AID 2283275)
# Procedure, shortened: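 Chemicals passing a primary duplicate screen at 25 uM were run as singleton concentration series, maximum 50 uM. Displacement of a specific radioligand from CHO-extracted receptor was read by filter scintillation after 1 h, relative to DMSO.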
# [4] = target: human Neurokinin, NK2 Receptor, TACR2 (gene 6865) (UniProt P21452); experiment: NVS_GPCR_hNK2: NovaScreen (NVS) G Protein-Coupled Receptor Assay for human Neurokinin, NK2 Receptor (AID 2283278);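 further: actives reduce bound radioligand signal relative to DMSO baseline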
# Procedure, shortened: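 Radioligand binding on membranes from CHO cells expressing receptor, filter-based scintillation read 4 h after dosing. Initial duplicate screen at 25 uM, actives in concentration series; loss of signal versus DMSO.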
# [5] = target: Muscarinic acetylcholine receptor M2 (Homo sapiens) (UniProt P08172); experiment: NVS_GPCR_hM2: NovaScreen (NVS) G Protein-Coupled Receptor Assay for human Muscarinic, M2 Receptor (AID 2283273)
# Procedure, shortened: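 CHO-expressed human M2 receptor preparation, competitive displacement of a radioligand read by filter-based scintillation counting after 1 h. Single 25 uM duplicate screen, then concentration-response follow-up of actives; DMSO baseline.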
# [6] = target: human Neuropeptide Receptor Y1 (NPY1), NPY1R (gene 4886) (UniProt P25929); experiment: NVS_GPCR_hNPY1: NovaScreen (NVS) G Protein-Coupled Receptor Assay for human Neuropeptide Receptor Y1 (NPY1) (AID 2283276)
# Procedure, shortened: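 Displacement of specific radioligand from NPY1 receptor of SK-N-MC origin, read by filtration and scintillation after 1 h. Compounds first tested at 25 uM in duplicate, then actives in concentration series; signal loss relative to DMSO.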
# [7] = target: human Thromboxane A2 Receptor (TXA2), TBXA2R (gene 6915) (UniProt P21731); experiment: NVS_GPCR_hTXA2: NovaScreen (NVS) G Protein-Coupled Receptor Assay for human Thromboxane A2 Receptor (TXA2) (AID 2283282);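 further: actives reduce bound radioligand signal relative to DMSO baseline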
# Procedure, shortened: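 Cell-free radioligand binding on membrane protein from human platelets; radioligand displacement read by filter-based scintillation counting after 1 h. Primary screen in duplicate at 25 uM, actives then run in concentration series; loss of signal versus DMSO.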
# [8] = target: human Orphanin, Opioid Related Nociceptin Receptor 1 (ORL1), OPRL1 (gene 4987) (UniProt P41146); experiment: NVS_GPCR_hORL1: NovaScreen (NVS) G Protein-Coupled Receptor Assay for human Orphanin, Opioid Related Nociceptin Receptor 1 (ORL1) (AID 2283283)
# Procedure, shortened: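 Cell-free binding using HEK293-derived receptor protein: radioligand displacement measured by filter scintillation 1 hour after dosing. Primary testing at 25 uM in duplicate, followed by singleton concentration series up to 50 uM; DMSO served as negative control.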
# [9] = target: human Muscarinic, M4 Receptor, CHRM4 (gene 1132) (UniProt P08173); experiment: NVS_GPCR_hM4: NovaScreen (NVS) G Protein-Coupled Receptor Assay for human Muscarinic, M4 Receptor (AID 2283274)
# Procedure, shortened: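 Filter-based scintillation counting of radioligand bound to CHO-expressed human M4 preparations after 1 h; loss of signal fitted versus DMSO. Initial duplicate testing at 25 uM, concentration-response follow-up for actives.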
# [10] = target: mouse Cholecystokinin, CCK1 Receptor (CCKA), Cckar (gene 12425) (UniProt O08786); experiment: NVS_GPCR_mCCKAPeripheral: NovaScreen (NVS) G Protein-Coupled Receptor Assay for mouse Cholecystokinin, CCK1 Receptor (CCKA) (AID 2283285)
# Procedure, shortened: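 Chemicals were first screened in duplicate at 25 uM, with those meeting threshold (e.g., 30% inhibition) retested in singleton concentration series to 50 uM maximum. Binding of radioligand to mouse pancreatic membranes was read after 2 h by filtration and scintillation counting.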
# [11] = target: human Histamine 1 Receptor (H1), HRH1 (gene 3269) (UniProt P35367); experiment: NVS_GPCR_hH1: NovaScreen (NVS) G Protein-Coupled Receptor Assay for human Histamine 1 Receptor (H1) (AID 2283268)
# Procedure, shortened: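 Filter-based scintillation detection of radioligand binding to human H1, 1 h incubation; chemicals screened in duplicate at 25 uM, then concentration-response; signal loss relative to DMSO taken as activity.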
# [12] = target: human Leukotriene B4 Receptor 1 (LTB4-BLT1), LTB4R (gene 1241) (UniProt Q15722); experiment: NVS_GPCR_hLTB4_BLT1: NovaScreen (NVS) G Protein-Coupled Receptor Assay for human Leukotriene B4 Receptor 1 (LTB4-BLT1) (AID 2283271)
# Procedure, shortened: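 Cell-free human neutrophil receptor preparation, 1 h exposure, radioligand binding read by filter scintillation counting. Single 25 uM duplicate screen, then concentration series topping at 50 uM; binding loss scored against DMSO baseline.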
# [13] = target: human Opioid Receptor Delta 1 (Opiate D1), OPRD1 (gene 4985) (UniProt P41143); experiment: NVS_GPCR_hOpiate_D1: NovaScreen (NVS) G Protein-Coupled Receptor Assay for human Opioid Receptor Delta 1 (Opiate D1) (AID 2283280)
# Procedure, shortened: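 Membrane preparations from CHO cells bearing the human receptor were incubated 1 h with test chemical, and bound radioligand was counted after filtration. Actives from 25 uM duplicate screening were retested in concentration-response.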
# [14] = target: human Purinergic Receptor P2Y, P2RY1 (gene 5028) (UniProt P47900); experiment: NVS_GPCR_hPY2: NovaScreen (NVS) G Protein-Coupled Receptor Assay for human Purinergic Receptor P2Y (AID 2283281)
# Procedure, shortened: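 Filtration scintillation readout of radioligand displacement on U937 extract, measured 1 h post-dosing. Single 25 uM duplicate screen, then singleton concentration series to 50 uM for chemicals passing threshold; DMSO as baseline.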
# [15] = target: human Neurotensin Receptor (NTS), NTSR1 (gene 4923) (UniProt P30989); experiment: NVS_GPCR_hNTS: NovaScreen (NVS) G Protein-Coupled Receptor Assay for human Neurotensin Receptor (NTS) (AID 2283279)
# Procedure, shortened: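 Compounds competed with a radiolabelled ligand for binding to CHO-derived human neurotensin receptor; bound signal counted after filtration, 1 h. Screened first at a single concentration of 25 uM in duplicate, then concentration series to 50 uM maximum for actives.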
# [16] = target: Muscarinic acetylcholine receptor M3 (Homo sapiens) (UniProt P20309); experiment: NVS_GPCR_hM3: NovaScreen (NVS) G Protein-Coupled Receptor Assay for human Muscarinic, M3 Receptor (AID 2283272)
# Procedure, shortened: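 Radioligand displacement binding on human M3 receptor in CHO-derived membranes, 1 h incubation, filter-based scintillation counting. Primary screen in duplicate at 25 uM; actives followed up in concentration series; loss of signal versus DMSO.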
# Chain of Muscarinic acetylcholine receptor M2 (Homo sapiens) (P08172 whole entry, looked up): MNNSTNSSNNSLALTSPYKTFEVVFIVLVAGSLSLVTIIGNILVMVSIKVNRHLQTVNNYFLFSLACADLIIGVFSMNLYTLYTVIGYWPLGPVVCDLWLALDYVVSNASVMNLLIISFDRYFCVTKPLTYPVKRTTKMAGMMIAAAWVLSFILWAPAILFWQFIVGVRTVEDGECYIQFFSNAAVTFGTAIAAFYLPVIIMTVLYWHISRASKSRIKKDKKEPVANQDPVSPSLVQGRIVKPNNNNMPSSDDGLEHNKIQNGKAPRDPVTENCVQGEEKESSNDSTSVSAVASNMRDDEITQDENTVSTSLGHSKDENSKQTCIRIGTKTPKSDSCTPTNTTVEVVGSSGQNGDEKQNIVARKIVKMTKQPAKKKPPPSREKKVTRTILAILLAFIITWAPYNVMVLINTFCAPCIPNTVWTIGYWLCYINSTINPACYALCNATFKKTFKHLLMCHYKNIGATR
# Chain of D(1A) dopamine receptor (Homo sapiens) (P21728 whole entry, looked up): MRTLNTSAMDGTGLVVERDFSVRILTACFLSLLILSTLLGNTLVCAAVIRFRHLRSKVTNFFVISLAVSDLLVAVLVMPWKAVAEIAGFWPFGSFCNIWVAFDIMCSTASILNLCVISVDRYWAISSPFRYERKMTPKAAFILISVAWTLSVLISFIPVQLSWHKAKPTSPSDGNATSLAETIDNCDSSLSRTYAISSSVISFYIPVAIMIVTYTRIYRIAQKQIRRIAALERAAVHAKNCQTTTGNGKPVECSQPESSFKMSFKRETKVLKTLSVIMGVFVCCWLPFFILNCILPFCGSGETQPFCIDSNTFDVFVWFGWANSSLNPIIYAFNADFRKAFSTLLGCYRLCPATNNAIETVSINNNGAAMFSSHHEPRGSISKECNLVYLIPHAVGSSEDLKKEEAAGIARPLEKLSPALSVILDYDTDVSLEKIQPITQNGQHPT
# Chain of human Neurokinin, NK2 Receptor, TACR2 (gene 6865) (P21452 whole entry, looked up): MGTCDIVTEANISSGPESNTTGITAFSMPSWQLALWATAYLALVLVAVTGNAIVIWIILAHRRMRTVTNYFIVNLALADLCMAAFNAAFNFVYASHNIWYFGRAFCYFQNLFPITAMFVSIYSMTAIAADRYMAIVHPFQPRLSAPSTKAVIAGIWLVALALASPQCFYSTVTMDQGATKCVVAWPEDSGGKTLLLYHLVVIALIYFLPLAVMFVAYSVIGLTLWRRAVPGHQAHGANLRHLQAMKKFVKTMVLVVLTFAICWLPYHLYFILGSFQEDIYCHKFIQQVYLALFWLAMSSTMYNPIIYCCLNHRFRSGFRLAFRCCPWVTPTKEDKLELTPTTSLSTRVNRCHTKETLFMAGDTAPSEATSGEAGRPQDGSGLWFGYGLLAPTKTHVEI
# Chain of human Dopamine Receptor D2 (DRD2), DRD2 (gene 1813) (P14416 whole entry, looked up): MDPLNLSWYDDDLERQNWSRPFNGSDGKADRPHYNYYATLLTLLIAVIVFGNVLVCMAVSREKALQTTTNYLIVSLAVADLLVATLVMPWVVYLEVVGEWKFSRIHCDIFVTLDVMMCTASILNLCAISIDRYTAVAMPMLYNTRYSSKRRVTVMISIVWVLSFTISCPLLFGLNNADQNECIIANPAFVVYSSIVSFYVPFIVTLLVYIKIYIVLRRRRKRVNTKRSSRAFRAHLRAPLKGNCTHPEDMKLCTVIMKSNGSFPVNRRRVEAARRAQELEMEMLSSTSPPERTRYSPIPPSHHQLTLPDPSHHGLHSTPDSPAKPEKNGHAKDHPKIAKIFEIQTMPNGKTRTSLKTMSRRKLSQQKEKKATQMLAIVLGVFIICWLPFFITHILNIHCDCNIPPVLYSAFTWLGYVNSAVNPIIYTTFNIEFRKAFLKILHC
# Chain of Muscarinic acetylcholine receptor M5 (Homo sapiens) (P08912 whole entry, looked up): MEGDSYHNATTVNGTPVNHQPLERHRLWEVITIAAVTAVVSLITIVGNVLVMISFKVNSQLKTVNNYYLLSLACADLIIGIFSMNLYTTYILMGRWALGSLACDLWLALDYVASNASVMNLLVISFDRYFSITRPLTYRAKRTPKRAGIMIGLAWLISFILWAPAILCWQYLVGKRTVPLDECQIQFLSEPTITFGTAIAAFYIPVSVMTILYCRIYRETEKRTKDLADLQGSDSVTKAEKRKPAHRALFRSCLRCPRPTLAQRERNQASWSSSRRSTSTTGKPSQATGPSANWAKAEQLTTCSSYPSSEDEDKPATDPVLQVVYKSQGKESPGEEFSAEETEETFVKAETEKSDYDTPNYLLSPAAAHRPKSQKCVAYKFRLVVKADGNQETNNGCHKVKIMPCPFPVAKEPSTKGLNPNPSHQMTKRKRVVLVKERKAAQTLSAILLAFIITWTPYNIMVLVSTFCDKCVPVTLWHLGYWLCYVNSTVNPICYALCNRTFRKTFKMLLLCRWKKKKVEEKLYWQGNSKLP
# Chain of human Muscarinic, M4 Receptor, CHRM4 (gene 1132) (P08173 whole entry, looked up): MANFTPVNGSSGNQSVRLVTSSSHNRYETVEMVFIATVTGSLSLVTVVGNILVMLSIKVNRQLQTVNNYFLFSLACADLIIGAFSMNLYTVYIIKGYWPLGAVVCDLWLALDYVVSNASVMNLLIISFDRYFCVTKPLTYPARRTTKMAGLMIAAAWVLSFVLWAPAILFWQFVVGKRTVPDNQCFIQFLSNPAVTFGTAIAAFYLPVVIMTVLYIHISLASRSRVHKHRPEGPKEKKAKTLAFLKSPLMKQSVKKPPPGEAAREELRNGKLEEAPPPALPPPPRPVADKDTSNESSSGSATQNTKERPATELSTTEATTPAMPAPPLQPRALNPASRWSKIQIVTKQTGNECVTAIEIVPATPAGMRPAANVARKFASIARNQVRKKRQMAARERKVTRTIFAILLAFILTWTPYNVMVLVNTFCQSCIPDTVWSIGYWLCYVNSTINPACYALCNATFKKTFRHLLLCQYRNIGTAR
# Chain of Muscarinic acetylcholine receptor M3 (Homo sapiens) (P20309 whole entry, looked up): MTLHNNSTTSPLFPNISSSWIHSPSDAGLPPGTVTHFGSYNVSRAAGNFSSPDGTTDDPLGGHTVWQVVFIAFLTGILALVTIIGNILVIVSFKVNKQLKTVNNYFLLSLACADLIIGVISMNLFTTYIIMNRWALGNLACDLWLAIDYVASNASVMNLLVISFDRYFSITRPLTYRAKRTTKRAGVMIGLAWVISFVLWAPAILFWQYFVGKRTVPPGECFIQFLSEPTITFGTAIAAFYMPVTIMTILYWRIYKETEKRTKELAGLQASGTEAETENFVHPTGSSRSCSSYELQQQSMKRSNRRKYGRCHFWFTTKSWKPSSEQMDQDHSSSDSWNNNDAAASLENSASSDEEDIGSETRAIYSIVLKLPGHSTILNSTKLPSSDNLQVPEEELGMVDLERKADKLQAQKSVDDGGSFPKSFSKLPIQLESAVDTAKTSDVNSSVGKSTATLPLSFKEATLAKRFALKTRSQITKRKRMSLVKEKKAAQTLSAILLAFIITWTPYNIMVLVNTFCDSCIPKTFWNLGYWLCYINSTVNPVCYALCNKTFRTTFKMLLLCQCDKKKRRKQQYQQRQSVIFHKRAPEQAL
# Chain of human Leukotriene B4 Receptor 1 (LTB4-BLT1), LTB4R (gene 1241) (Q15722 whole entry, looked up): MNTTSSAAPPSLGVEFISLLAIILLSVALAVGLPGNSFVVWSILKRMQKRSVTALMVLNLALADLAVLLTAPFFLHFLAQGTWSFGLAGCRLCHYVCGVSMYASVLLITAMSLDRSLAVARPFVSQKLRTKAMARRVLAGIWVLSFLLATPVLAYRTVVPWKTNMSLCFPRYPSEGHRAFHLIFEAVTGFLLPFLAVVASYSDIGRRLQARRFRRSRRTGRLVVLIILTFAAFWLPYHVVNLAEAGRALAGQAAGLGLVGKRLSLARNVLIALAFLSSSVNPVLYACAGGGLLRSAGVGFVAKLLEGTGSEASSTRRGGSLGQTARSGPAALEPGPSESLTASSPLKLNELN
# Chain of human Neuropeptide Receptor Y1 (NPY1), NPY1R (gene 4886) (P25929 whole entry, looked up): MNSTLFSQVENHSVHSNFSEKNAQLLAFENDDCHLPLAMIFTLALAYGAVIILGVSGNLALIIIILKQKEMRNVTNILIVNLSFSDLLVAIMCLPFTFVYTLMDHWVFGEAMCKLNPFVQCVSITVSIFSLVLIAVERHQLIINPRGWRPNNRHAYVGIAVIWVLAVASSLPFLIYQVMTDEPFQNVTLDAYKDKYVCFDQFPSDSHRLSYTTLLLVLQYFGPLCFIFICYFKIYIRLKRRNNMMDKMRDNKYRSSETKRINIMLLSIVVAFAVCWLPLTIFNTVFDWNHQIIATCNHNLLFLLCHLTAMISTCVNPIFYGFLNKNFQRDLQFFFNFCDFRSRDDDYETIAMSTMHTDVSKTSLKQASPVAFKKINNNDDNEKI
# Chain of human Orphanin, Opioid Related Nociceptin Receptor 1 (ORL1), OPRL1 (gene 4987) (P41146 whole entry, looked up): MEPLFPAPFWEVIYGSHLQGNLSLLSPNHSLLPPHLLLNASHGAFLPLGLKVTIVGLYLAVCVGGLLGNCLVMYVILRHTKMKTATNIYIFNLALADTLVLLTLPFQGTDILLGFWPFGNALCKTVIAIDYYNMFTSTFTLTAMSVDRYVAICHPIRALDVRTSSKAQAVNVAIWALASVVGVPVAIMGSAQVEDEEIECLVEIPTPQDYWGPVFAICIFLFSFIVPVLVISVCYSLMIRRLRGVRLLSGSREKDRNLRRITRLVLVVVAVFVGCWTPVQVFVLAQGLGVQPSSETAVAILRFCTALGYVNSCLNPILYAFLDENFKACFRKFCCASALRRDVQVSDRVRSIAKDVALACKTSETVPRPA
# Chain of human Thromboxane A2 Receptor (TXA2), TBXA2R (gene 6915) (P21731 whole entry, looked up): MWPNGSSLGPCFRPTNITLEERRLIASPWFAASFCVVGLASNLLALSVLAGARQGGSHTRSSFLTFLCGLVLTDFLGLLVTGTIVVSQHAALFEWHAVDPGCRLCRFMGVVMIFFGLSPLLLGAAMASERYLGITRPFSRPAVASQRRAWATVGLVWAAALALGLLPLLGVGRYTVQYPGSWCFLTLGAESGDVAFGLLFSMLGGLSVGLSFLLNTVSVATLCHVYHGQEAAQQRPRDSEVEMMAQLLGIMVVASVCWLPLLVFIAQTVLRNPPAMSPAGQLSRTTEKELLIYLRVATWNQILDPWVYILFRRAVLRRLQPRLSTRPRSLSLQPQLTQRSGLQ
compound,measurement,setting,value
COc1ccc(OC(F)(F)F)cc1CN[C@H]1CCCN[C@H]1c1ccccc1,outcome,[1],inactive
same,AC50,[2],25 µM (active)
same,AC50,[3],9.18 µM (active)
same,AC50,[4],13.5 µM (active)
O=Cc1ccccc1C=O,AC50,[5],17 µM (active)
same,AC50,[6],12.9 µM (active)
same,AC50,[7],16.7 µM (active)
same,AC50,[8],25 µM (active)
CN(C)C(=O)NC1(c2ccccc2)CCN(CC[C@@]2(c3ccc(F)c(F)c3)CN(C(=O)c3ccccc3)CCO2)CC1,outcome,[1],inactive
same,AC50,[5],9.11 µM (active)
same,AC50,[9],16.9 µM (active)
same,AC50,[3],12.8 µM (active)
same,AC50,[4],0.00564 µM (active)
same,AC50,[10],12.8 µM (active)
CSc1ccc(Oc2ccc(S(N)(=O)=O)cc2CN(C)C)cc1C,AC50,[1],15 µM (active)
same,AC50,[11],19.6 µM (active)
same,AC50,[2],5.11 µM (active)
same,outcome,[12],inactive
same,AC50,[4],6.33 µM (active)
same,AC50,[13],15 µM (active)
O=NO,outcome,[9],inactive
CC(COCC(C)OC(=O)c1ccccc1)OC(=O)c1ccccc1 (stereo not drawn),outcome,[14],inactive
CCCCOC(=O)CCCCC(=O)OCCCC,outcome,[15],inactive
O=C(O)c1[nH]n(-c2ccc(S(=O)(=O)O)cc2)c(=O)c1N=Nc1ccc(S(=O)(=O)O)cc1,outcome,[1],inactive
same,AC50,[2],19.2 µM (active)
same,outcome,[16],inactive
same,outcome,[5],inactive
Cc1c(C)c2c(c(C)c1O)CCC(C)(COc1ccc(CC3SC(=O)NC3=O)cc1)O2 (stereo not drawn),outcome,[1],inactive
